An excerpt weighted towards active compounds, which were near 18% of everything screened.
IL-1B inflam inh – qHTS for Inhibitors of Inflammasome Signaling: IL-1-beta AlphaLISA Primary Screen | THP-1 LPS/ATP IL-1B secretion, AlphaLISA, 16 h; hits give low values | activity change, % at 57.5 µM | 360,000 tested, 4.7% active | AID 743279, 2014; in the data active means activity change below about -50%; inconclusive means mostly about -30% to -49%
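Secreted IL-1B measured by AlphaLISA bead assay after 16 h compound exposure of THP-1 cells; compounds (final up to 57.5 uM) added 1 h before LPS (250 ng/mL) and ATP (1.25 mM) stimulation; lower signal means less secretion.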
TDP1 block – qHTS Assay for Inhibitors of Tyrosyl-DNA Phosphodiesterase (TDP1); 350,000 tested, 0.28% active; Potency, µM (highest dose often 130 µM), actives largely listed as inhibitors; AID 485290, 2010; Tyrosyl-DNA phosphodiesterase 1 (Homo sapiens), Q9NUW8; recombinant TDP1, AlphaScreen DNA substrate cleavage; further: nearly all actives have a fitted effect of over 40% in size
Target sequence (Q9NUW8 whole entry, looked up): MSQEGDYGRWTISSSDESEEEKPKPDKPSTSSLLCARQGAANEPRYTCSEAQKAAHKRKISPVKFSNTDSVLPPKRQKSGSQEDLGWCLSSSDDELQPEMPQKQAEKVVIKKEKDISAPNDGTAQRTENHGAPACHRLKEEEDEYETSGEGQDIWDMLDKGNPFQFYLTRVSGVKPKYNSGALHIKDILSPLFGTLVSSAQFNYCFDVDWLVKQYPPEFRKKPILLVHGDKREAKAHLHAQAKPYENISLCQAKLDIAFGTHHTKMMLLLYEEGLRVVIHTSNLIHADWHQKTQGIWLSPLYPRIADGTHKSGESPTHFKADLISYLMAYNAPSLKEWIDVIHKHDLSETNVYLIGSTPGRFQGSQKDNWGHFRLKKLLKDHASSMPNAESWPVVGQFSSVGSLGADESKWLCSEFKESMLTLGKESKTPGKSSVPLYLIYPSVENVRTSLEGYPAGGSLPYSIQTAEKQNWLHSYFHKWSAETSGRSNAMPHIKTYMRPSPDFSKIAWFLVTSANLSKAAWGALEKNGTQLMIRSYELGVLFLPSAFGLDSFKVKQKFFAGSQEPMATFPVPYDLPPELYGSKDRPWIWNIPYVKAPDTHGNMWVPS
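Steps: enzyme plus compound, 15 min RT; add biotin/phosphotyrosine-FITC oligonucleotide (15 nM final), react 5 min; add donor/acceptor beads (10 ug/ml final), 10 min; read AlphaScreen. Tdp1 at 1 nM final.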
TDP1 cell noCPT – qHTS for Inhibitors of human tyrosyl-DNA phosphodiesterase 1 (TDP1): qHTS in cells in absence of CPT | DT40 Tdp1-/- hTDP1 cells, no CPT, ATP luminescence, 48 h | Potency, µM (top dose mostly 46.2 µM), hits mostly inhibitors | 420,000 tested, 15% active | AID 686978, 2013; further: nearly all actives have a fitted effect of over 55% in size
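Growth of hTDP1-complemented DT40 Tdp1-knockout cells is measured by ATP luminescence after at least 48 hr compound exposure at 37 °C, with DMSO substituting for the 20 nM CPT used in the parallel screen.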
HepG2 viability – qHTS for Inhibitors of TGF-b: Cytotox Counterscreen. HepG2 CAGA-GFP viability, ATP luminescence, 18 h. Potency, µM (doses to about 46.1 µM), most hits filed as cytotoxic. 410,000 tested, 0.76% active. AID 588856, 2011
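HepG2 CAGA-GFP cells (1000/well, DMEM with 1% FBS) received compound, then TGF-beta at 500 pg/mL final, and were incubated 18 hours at 37 degrees C. Viability was read by CellTiter-Glo luminescence. Media-only wells were set as complete cell-killing and DMSO as no toxicity.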
TGFb inhibitor – qHTS for Inhibitors of TGF-b; Potency, µM (doses to about 46.1 µM), actives largely listed as inhibitors; HepG2 CAGA-GFP TGF-b/SMAD3 reporter, GFP fluorescence, 18 h; TGF-beta stimulated, 500 pg/mL final; 410,000 tested, 1.2% active; AID 588855, 2011; further: nearly all actives have a fitted effect of over 65% in size
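TGF-beta reporter screen: HEPG2 CAGA-GFP, 1% FBS, 500 pg/mL TGF-beta final, 18 h; per-cell GFP summed per well; curves fitted and categorized by class.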
DT40 TDP1 CPT – qHTS for Inhibitors of human tyrosyl-DNA phosphodiesterase 1 (TDP1): qHTS in cells in presence of CPT; chicken DT40 Tdp1-/-;hTDP1 cells + 20 nM CPT, ATP luminescence, 48 h; Potency, µM (titrated, usually from 46.2 µM), actives largely listed as inhibitors; 420,000 tested, 12% active; further: nearly all actives have a fitted effect of over 55% in size
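Chicken DT40 Tdp1-/- cells complemented with human TDP1, 400 cells/well, exposed to compounds plus 20 nM camptothecin for at least 48 h at 37 C; viability read as ATP content by CellTiter-Glo luminescence.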
Hits are given with their value; i = inactive; ? = inconclusive; nt = no result given; ! = a repeat was not active; [ ] = dose if it differs, or a comment. Unless noted, the call rests on the fitted dose curve; in most records, active means well fitted curve in the direction sought with a large enough effect; inconclusive means small, poorly fitted or top-dose-only effect, or another doubt; inactive means no such curve, though single readings can be large; an effect the other way counts as inactive or inconclusive.

SMILES | IL-1B inflam inh | TDP1 block | TDP1 cell noCPT | HepG2 viability | TGFb inhibitor | DT40 TDP1 CPT
N#Cc1ccccc1COC(=O)CCC(=O)c1cccs1 | i | i | i | i | i | i
COc1ccc([C@@H]2CC=C(C(=O)O)CN2S(=O)(=O)c2ccc(Cl)cc2)cc1 | i | i | i | i | i | i
CCOCCn1ccc2c(OCC(=O)Nc3ccc(C(N)=O)cc3)cccc2c1=O | nt | i | 15µM | i | i | ?
COc1ccccc1OCCC(=O)NNC(=O)c1ccccc1F | i | i | i | i | i | i
CC(=O)N1c2ccc(S(=O)(=O)NCC3CCC(C(=O)NCc4ccccc4)CC3)cc2CC1C (stereo unspecified) | i | i | i | i | i | ?
COC(=O)NC(c1ccco1)[C@@]1(C(=O)OC)CCCC1=O (stereo partly specified) | nt | i[21 µM] | nt | nt | nt | nt
CC1=C(C(=O)N(C(C)C)C(C)C)CC(CC(=O)NCC2CCCCC2)C(=O)N1Cc1ccc(F)cc1 (stereo unspecified) | ? | nt | 18µM | i | ? | 16µM
COc1cc(/C=C2\SC(=S)N(CCCCC(=O)O)C2=O)ccc1OS(=O)(=O)c1ccc(C)cc1 | -87 | nt | ? | i | i | ?
CCC1CCCCN1CCCNC(=O)c1ccc2c(c1)N(Cc1cccc(Cl)c1)C(=O)c1ccccc1S2(=O)=O (stereo unspecified) | nt | i | ? | i | 10µM | ?
COc1ccc(Nc2ncnc3onc(C)c23)c(OC)c1 | nt | i | i | i | i | i
COc1ccc(C(=O)Nc2cccc([N+](=O)[O-])c2)cc1Br | i | nt | i | i | i | i
CC(C)CC1=NN(C(=O)c2ccncc2)C(O)(C(F)(F)F)C1 (stereo unspecified) | i | i | 3.3µM | i | i | 2.9µM
COc1ccc(S(=O)(=O)Nc2ccc3ccccc3c2)cc1C | i | i | ? | i | ? | 9.2µM
Cc1oc2ccc(NS(=O)(=O)c3ccc(C(C)(C)C)cc3)cc2c1C(=O)Nc1ccccc1 | ? | i | 18µM | i | i | ?
CC(C)C[C@H]1CN(CCCC[C@@H]2CNC(=O)C(=O)N2CCc2ccccc2)C(=O)C(=O)N1CCC1CCCCC1 | i | nt | ? | nt | nt | ?
CCOC(=O)c1cc(-c2ccc(OC)cc2)n(CCC(=O)NCc2ccc(OC)cc2)c1C | nt | i | 18µM | i | i | ?
CCC1CCCCN1S(=O)(=O)c1ccc(C(=O)Nc2sc3c(c2C(=O)NC)CCC3)cc1 (stereo unspecified) | nt | i | 16.4µM | i | i | 20.6µM
CCN(CC)c1ccc(-c2n[nH]c(=S)n2-c2ccccc2C)cc1 | i | i | 18µM | i | i | 21µM
O=C(c1ccc(F)cc1F)N1CCCC(c2nc(-c3cccs3)no2)C1 (stereo unspecified) | i | i | i | i | i | ?
CC1CCC2(CC1)NC(=O)N(CC(=O)NCc1ccc(F)cc1)C2=O (stereo unspecified) | i | i | i | i | i | i
c1ccc2c(-c3cc(C4CCNCC4)[nH]n3)cccc2c1 | i | i | ? | i | i | 20.6µM
O=C(c1cn(-c2ccccc2)nc1-c1cccnc1)N1CCN(S(=O)(=O)c2cccc(F)c2)CC1 | i | i | ? | i | i | i
CC(Nc1nc(-c2ccc(F)cc2)cs1)c1nc2cc(Cl)c(N3CCCCC3)cc2n1CCOCCO (stereo unspecified) | -75 | nt | 21µM | i | ? | 16µM
O=C(Nc1ccc2c(c1)OCCO2)c1cc2sccc2n1Cc1ccccc1 | ? | i | ? | i | i | 18µM
NS(=O)(=O)c1ccc(CCNC(=O)c2cccc(S(=O)(=O)N3CCCC3)c2)cc1 | i | i | i | i | i | i
SMILES | IL-1B inflam inh | TDP1 block | TDP1 cell noCPT | HepG2 viability | TGFb inhibitor | DT40 TDP1 CPT
CC(C)(C)NC(=O)C(c1ccncc1)N(C(=O)Cn1nnc(-c2ccc(F)cc2)n1)c1ccc(F)cc1 (stereo unspecified) | i | i | i | i | ? | i
CCC1CC2(C)NC(=O)c3c(sc4c3CC(C)(C)OC4)N2C1=O (stereo unspecified) | i | i | 21µM | i | i | ?
O=c1[nH]c(C(Cl)(Cl)Cl)nc2ccc3ccccc3c12 | i | i[0.0935 µM] | i | i | i | i
COCCC(=O)N1CCCC(CCC(=O)NCc2ccc(F)c(F)c2)C1 (stereo unspecified) | i | i | i | i | i | i
COc1ccccc1NS(=O)(=O)c1cccc(C(=O)NCC(c2ccco2)N(C)C)c1 (stereo unspecified) | i | i | i | i | i | i
O=C1C(=O)N(Cc2cccc([N+](=O)[O-])c2)c2ccccc21 | i | i | 0.92µM | i | ? | 0.65µM
O=C(NC(=S)N(CCc1ccccc1)CCc1ccccc1)c1ccco1 | i | i | 12µM | i | ? | 18µM
CCOC(=O)c1cc(-c2ccc(C)cc2)n(CCC(=O)NCCN(C)C)c1C | i | i | i | i | i | ?
COc1ccc(N(C(=O)c2ccn[nH]2)C(C(=O)NC2CCCC2)c2ccc(F)cc2)cc1 (stereo unspecified) | i | i | i | i | i | i
Cc1nn(-c2ccc(N3CCCCC3)nn2)c(C)c1CCC(=O)Nc1ccc(F)cc1F | nt | i | 18µM | i | ? | 16µM
COc1ccc(-c2csc(NC(=O)CSCC(=O)Nc3cc(C)on3)n2)c(OC)c1 | i | i[0.505 µM] | ? | i | i | 29µM
CC(C)(C)C(=O)NNc1nc(-c2ccccc2)c2cc(Br)ccc2n1 | i | i | 13µM | i | i | 16µM
CCOc1ccc2[nH]c(=O)c(CN(Cc3cccs3)C(CC)c3nnnn3C(C)(C)CC)cc2c1 (stereo unspecified) | ? | i | 18µM | i | i | 21µM
CCOc1ccc(NC(=O)CN2C(=O)c3ccccc3Sc3ccc(C(=O)OC)cc32)cc1 | nt | i | nt | i | i | nt
CCN(CC)CCOc1ccc(Cc2ccccc2)cc1 | nt | i | 21µM! | nt | nt | 24µM!
COc1ccc(C(=O)COc2ncnc3cc(Cl)ccc23)cc1 | i | nt | i | i | i | i
COc1cc(/C=N/Nc2ccccn2)ccc1OCC(C)C | i | i | 10.3µM | i | i | ?
COc1ccc(-c2cccc(NS(=O)(=O)c3cc(C)c(Cl)cc3C)c2)nn1 | nt | i | 23µM | 11µM | ? | 13µM
Cc1cc(C)c2c(=O)n(CC(=O)N3CCC(Cc4ccccc4)CC3)sc2n1 | nt | i | nt | nt | nt | nt

Bioassay records deposited in PubChem by National Center for Advancing Translational Sciences (NCATS).
